Drawing on PubChem BioAssay (EPA / NIEHS), this text covers outcome and AC50 for 14 compounds.

Results filed as inconclusive are left out. The source made the active and inactive calls. Rule for the calls: active = hit-call score of the fitted dose curve at least 0.9, where 1 is the maximum; inconclusive = response in the unintended direction; inactive = score below 0.9.

In the test the target is rat Opioid Receptor, Non-selective Binding, Oprm1 (gene 25601) (UniProt P33535). Description: NVS_GPCR_rOpiate_NonSelective: NovaScreen (NVS) G Protein-Coupled Receptor Assay for rat Opioid Receptor, Non-selective Binding (AID 2283318). The protocol: NVS_GPCR_rOpiate_NonSelective is a biochemical, single-readout assay that uses extracted gene-proteins from Rat forebrain membranes in a tissue-based cell-free assay. Measurements were taken 1.5 hours after chemical dosing in a 48-well plate.NVS_GPCR_rOpiate_NonSelective is one of one assay component(s) measured or calculated from the NVS_GPCR_rOpiate_NonSelective assay. It is designed to make measurements of radioligand binding, a form of binding reporter, as detected with scintillation counting signals by Filter-based radiodetection technology.Data from the assay component NVS_GPCR_rOpiate_NonSelective was analyzed into 1 assay endpoint. This assay endpoint, NVS_GPCR_rOpiate_NonSelective, was analyzed in the positive analysis fitting direction relative to DMSO as the negative control and baseline of activity. Using a type of binding reporter, loss-of-signal activity can be used to understand changes in the binding as they relate to the gene Oprm1. Furthermore, this assay endpoint can be referred to as a primary readout, because the performed assay has only produced 1 assay endpoint. To generalize the intended target to other relatable targets, this assay endpoint is annotated to the gpcr intended target family, where the subfamily is rhodopsin-like receptor.
Sequence of rat Opioid Receptor, Non-selective Binding, Oprm1 (gene 25601) (P33535 whole entry, looked up): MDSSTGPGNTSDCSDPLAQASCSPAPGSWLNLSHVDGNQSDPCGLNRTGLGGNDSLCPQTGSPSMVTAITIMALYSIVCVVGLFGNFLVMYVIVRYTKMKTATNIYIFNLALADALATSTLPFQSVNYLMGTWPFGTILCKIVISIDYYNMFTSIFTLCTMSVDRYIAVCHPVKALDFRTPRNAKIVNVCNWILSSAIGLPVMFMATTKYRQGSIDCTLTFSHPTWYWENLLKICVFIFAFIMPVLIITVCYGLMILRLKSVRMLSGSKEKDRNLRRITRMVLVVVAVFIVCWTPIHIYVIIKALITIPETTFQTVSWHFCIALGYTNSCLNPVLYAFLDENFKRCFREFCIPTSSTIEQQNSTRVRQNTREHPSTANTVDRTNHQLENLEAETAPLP
Binding assays used specific radioligands (tritiated, iodinated) with non-radioactive competitive displacement ligands in agonist or antagonist protocols (as indicated) and various reference compounds and inhibitors to titrate specific binding to receptors and transporters. Most enzyme assays (CYPs, kinases, phosphatases, proteases, HDACs) used recombinant protein and specific substrates (fluorescence mostly, some colorimetric and radioactive) and inhibitors, followed by a biochemical separation of substrate and product. All assays for the biochemical HTS were initially run in duplicate at a single concentration (10 uM for CYP450 assays and 25 uM for all others). […] Each assay was run with positive and negative controls, and concurrent controls on every plate. The follow-up (secondary) screen tested active chemical-pairs in concentration series, as well as a few additional assays not tested in the primary screen, some selected negative inactives, and several cases re-run in the concentration series for confirmatory purposes.
`O=c1c(-c2ccc(O)cc2)coc2cc(O)ccc12`: the call was inactive.
Broadly, the AC50 is the concentration at which the activity in the assay is half-maximal. `CCCOc1sc(C(=O)N2CCC(c3cc(CN)ccc3F)CC2)c(C)c1Br`: the AC50 is 11 µM (active).
Take `COCC(C)OCC(C)O` (centres undefined): the compound was called inactive.
Take `CC(=O)NC1(c2cccc(F)c2)CCN(CC[C@@]2(c3ccc(Cl)c(Cl)c3)CN(c3ccccc3)C(=O)CO2)CC1`: the AC50 is 7.82 µM (active).
As to `c1ccc2c(c1)Cc1ccccc1-2`, the outcome was inactive.
With `O=C(O)Cc1cc(I)c(Oc2cc(I)c(O)c(I)c2)c(I)c1`, the outcome was inactive.
The same measure, in the same setting: for `CC(=O)CC(C)(C)O` the value was “inactive”; for `Cc1oc(-c2ccccc2)nc1CCOc1ccc(C[C@H](Nc2ccccc2C(=O)c2ccccc2)C(=O)O)cc1`, “inactive”.
As to `CC#C[C@]1(O)CC[C@H]2[C@@H]3CCC4=CC(=O)CCC4=C3[C@@H](c3ccc(N(C)C)cc3)C[C@@]21C`, the AC50 is 0.404 µM (active).
As to `CCN(CC)CCNc1ccc(CNC=O)c2sc3ccc(OC)cc3c(=O)c12`, the call was inactive.
With `CC[C@H](c1ccc(O)cc1)[C@@H](CC)c1ccc(O)cc1`, the AC50 is 5.14 µM (active).
Turning to `CCCCCCCC(=O)O`, the outcome was inactive.
For `ClC1=C(Cl)C(Cl)(Cl)C(Cl)=C1Cl`, the call was inactive.
The same measure, in the same setting: to `NC(=O)N(O)[C@@H]1C=C[C@H](Oc2cccc(Oc3ccc(F)cc3)c2)C1` belongs “inactive”.
